Reference: PubChem BioAssay AID686949 (The Scripps Research Institute Molecular Screening Center, 2013)
Hit rate of the full screen: of about 3,200 compounds, about 2,200 (69%) were called active. So high a share suggests a set chosen from earlier hits. Only a sample is shown. Unmarked numbers belong to inactive results.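 The calls were made as follows: active = activation, as change over the incubation, above the mean of all tested compounds plus 3 SD (cut at about 13% in these data); inactive = the rest.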

target: Kallikrein-7 (Homo sapiens) (UniProt P49862); assay: activation of human kallikrein-7 proenzyme – biochemical, fluorescence intensity, triplicate, confirmation (AID 686949); conditions: purified proKLK7, EDANS-DABCYL substrate fluorescence; at 7 µM; stronger effect = higher value; scaled: vehicle 0, mature enzyme 100
Sequence (P49862 whole entry, looked up): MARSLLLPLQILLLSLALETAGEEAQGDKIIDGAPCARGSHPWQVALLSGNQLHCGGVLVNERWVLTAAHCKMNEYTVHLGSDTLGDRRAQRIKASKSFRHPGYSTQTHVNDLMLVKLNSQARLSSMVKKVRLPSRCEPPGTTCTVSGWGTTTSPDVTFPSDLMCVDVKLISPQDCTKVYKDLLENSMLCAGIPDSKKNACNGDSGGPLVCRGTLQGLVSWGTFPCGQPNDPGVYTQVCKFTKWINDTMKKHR

Compound	activation
CCOc1ccc(-n2c(SCC(=O)Nc3cc(C)c(NC(=O)c4ccccc4)cc3OC)nnc2-c2cccs2)cc1	15.9% (active)
Cc1nc2ccc(N)nc2nc1C	49.6% (active)
CNc1cncc(-c2ccc(NS(C)(=O)=O)cc2)n1	39.7% (active)
Cc1cc(S(=O)(=O)c2cc3ccc(O)c(C)c3oc2=O)ccc1F	59.1% (active)
CCn1c(=N)c(C(=O)NCCCOC)cc2c(=O)n3cccc(C)c3nc21	72.2% (active)
Cc1cc2c(nc1C)CCCN2C	0.32%
CC(C)=NN1C(=O)c2ccccc2NC1(C)C	25% (active)
Clc1ccc(-c2cccc3nccn23)cc1	8.31%
CC(=O)Oc1ccc2c(C)c(CC(C)O)c(=O)oc2c1 (stereo not given)	72.5% (active)
COCCCn1c(-c2cccs2)nc2nc3ccccc3nc21	24.1% (active)
CCC1=C(C(=O)OC)C(c2cc(OC)ccc2OC)C(C#N)=C(N)O1 (stereo not given)	32.8% (active)
O=C(Oc1c(-c2ccco2)oc2ccccc2c1=O)c1cccnc1	22.3% (active)
CCCCN(C)CCCNC(=O)c1cc(-c2cccs2)nc2ccccc12	-47.1%
COc1ccc(C2=CC(c3cccc(OC)c3)n3nnnc3N2)cc1 (stereo not given)	-12.2%
Cc1cc2cc3n(c2nn1)N=C(Cl)CC3	33.3% (active)
O=C(O)c1ccc2c(c1)C(=O)N(c1ccc(/C=C/C(=O)c3ccccc3)cc1)C2=O	703% (active)
CCC(c1nnnn1Cc1ccco1)N(CCc1ccccc1)Cc1cc2ccc(OC)cc2[nH]c1=O (stereo not given)	-0.98%
CC(=O)Nc1ccc(S(=O)(=O)NCC(=O)OCc2cc(=O)oc3ccc4ccccc4c23)cc1	218% (active)
CN(C)CCN1CCN(c2cc(-c3cccc(Cl)c3)nc3ccnn23)CC1	0.23%
CC(C)(C)C(=O)Nc1ccc(-c2cn3cccnc3n2)cc1	73.9% (active)
Oc1ccc2ccc3cccc[n+]3c2c1	34.6% (active)
O=C(O)c1ccc2c3c(cccc13)C(=O)N(OS(=O)(=O)c1ccccc1)C2=O	181% (active)
COc1cccc2sc3cc(NCC[C@@H]4CCCN4C)ccc3c(=O)c12	46.9% (active)

Compound	activation
Cc1oc2nc(SCC(=O)Nc3ccc(S(N)(=O)=O)cc3)nc(NC(=O)c3ccccc3)c2c1C	5.56%
COc1ccc(-c2cn3cccnc3n2)cc1	68.6% (active)
CC(C)(C)OC(=O)c1c(N)n(CCCN2CCCC2=O)c2nc3ccccc3nc12	69.5% (active)
COC(=O)c1ccc(C2C3=C(Nc4nnnn42)c2ccccc2OC3)cc1 (stereo not given)	5.83%
COc1cc2c(cc1OC)CC1(CCCCC1)N=C2	43.5% (active)
COC(=O)C1=NN(c2ccccc2)C2C(=O)N(c3ccccc3OC)C(=O)C12 (stereo not given)	21.2% (active)
CCOC(=O)NN1C(=O)c2ccccc2NC1c1cccc(O)c1 (stereo not given)	19.6% (active)
C=CCn1c(N)c(S(=O)(=O)c2cccs2)c2nc3ccccc3nc21	8.74%
Cc1cc(=O)oc2c3c(cc(OCC(=O)NCCC(=O)N[C@@H](C)C(=O)O)c12)OC(C)(C)CC3	58.2% (active)
CN(C(=O)c1ccccn1)c1nnc(-c2ccccn2)s1	74% (active)
CN(C(=O)c1cc2c(=O)n3ccccc3nc2s1)C1CCCCC1	33% (active)
Cc1c(C)c2c(OCC(=O)NCCCO)cc3c(c2oc1=O)CCC(C)(C)O3	44.6% (active)
Cc1ccc(C2Nc3ccccc3C(=O)N2CCN2CCNC2=O)cc1 (stereo not given)	16.7% (active)
CC(C)Cc1nc(Nc2ccc(S(=O)(=O)N3CCCC3)cc2)c2nnn(Cc3ccccc3)c2n1	43.6% (active)
Cc1nc2ccccc2cc1O	-5.12%
O=C(Nc1nncs1)c1ccccc1NS(=O)(=O)c1cccs1	26.4% (active)
COC(=O)c1c(C)c(C)nc(N)c1C#N	71.3% (active)
COCc1cc(=O)oc2cc(NS(=O)(=O)c3ccc(C)cc3)ccc12	72.3% (active)
Cc1cc(C)c2c(n1)nn1c(-n3ccnc3)cc(C)nc21	50.2% (active)
Cc1cccn2c(=O)c3cc(C#N)c(=NC(=O)c4cccnc4)n(CC4CCCO4)c3nc12 (stereo not given)	-75.3%
CN1CCCc2cc(C#N)c(=O)[nH]c21	33.1% (active)
CCCCc1cc(=O)oc2cc(C)cc(OCc3nn[nH]n3)c12	28.8% (active)
